Laboratory results reported in the supplement of paper PMC3334620.
The full ranking holds about 33,000 sequences; the median of “E-score (-0.5 to 0.5)” is about -0.036, and the highest 2% start at about 0.37. Many of the other results were omitted from the sample, so the highest values are more common in it than they were.

Each sequence was assayed against T1, Yer064c (UniProt P40041) (assay: PBM E-score (8-mer binding enrichment) (E-score (-0.5 to 0.5)); higher = stronger / more preferred TF binding). Details: protein concentration: 200 nM; construct: GST-full length.
T1 sequence: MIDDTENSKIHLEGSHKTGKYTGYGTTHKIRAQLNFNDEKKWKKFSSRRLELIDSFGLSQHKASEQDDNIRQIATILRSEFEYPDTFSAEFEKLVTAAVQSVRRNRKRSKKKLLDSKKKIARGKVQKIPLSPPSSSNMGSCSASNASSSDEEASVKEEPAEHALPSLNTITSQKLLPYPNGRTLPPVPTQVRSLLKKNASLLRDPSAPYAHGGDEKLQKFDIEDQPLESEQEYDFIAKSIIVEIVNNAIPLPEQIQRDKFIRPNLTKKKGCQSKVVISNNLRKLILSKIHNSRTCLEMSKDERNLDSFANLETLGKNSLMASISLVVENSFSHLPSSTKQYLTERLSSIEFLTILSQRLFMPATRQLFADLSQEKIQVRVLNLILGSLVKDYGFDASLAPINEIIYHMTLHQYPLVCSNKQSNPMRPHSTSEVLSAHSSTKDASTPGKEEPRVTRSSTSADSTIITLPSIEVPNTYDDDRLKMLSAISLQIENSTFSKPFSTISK
Method in brief: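 For each ungapped eight-base word taken together with its reverse complement, the Universal PBM Analysis Suite assigned an E-score. Binding data came from GST-tagged yeast transcription factors, applied at about 100-200 nM, on universal all-10-mer Agilent arrays made double-stranded by primer extension. Fluorescent anti-GST marked bound protein, and scans were normalised with masliner.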

Row | Sequence | PBM E-score
1 | ACAAGACT | 0.37
2 | TGATTGAA | 0.333
3 | GATGGCTA | 0.359
4 | AAGAGTTG | 0.0206
5 | ATGTCATG | 0.214
6 | CAACTAAC | 0.132
7 | ACTACGAT | 0.233
8 | AGTAGTAG | 0.00559
9 | ATCCATCC | 0.0305
10 | ATGCAACC | -0.254
11 | ATTGAATA | 0.169
12 | GTTGACAA | -0.00857
13 | CATGAGTC | 0.481
14 | CCTTCCCA | -0.0175
15 | GAGTCGGA | 0.395
16 | AAACACCT | 0.129
17 | CGAATCCG | 0.0437
18 | ACGGAGTC | 0.431
19 | CTAATTAG | 0.175
20 | AACTACCC | -0.158
21 | AATTGACC | -0.0998
22 | AAGACTTG | 0.165

Row | Sequence | PBM E-score
23 | AATCATCG | 0.439
24 | TAGGGCGA | 0.0759
25 | TCTAGTCA | 0.447
26 | ATGAGTGC | 0.226
27 | ATGTATTA | 0.0655
28 | AATCTTAC | 0.183
29 | AAATAGTG | 0.062
30 | CACTCTCC | -0.0733
31 | AACCGTAC | -0.0826
32 | ATAGAGTC | 0.371
33 | AACTCACA | 0.259
34 | ATGATTGC | 0.375
35 | CATCATAC | 0.215
36 | CGTCACGC | -0.184
37 | CACTACCA | -0.0175
38 | AAATGATA | 0.104
39 | ATATAGTA | 0.128
40 | AAGTCAGG | 0.341
41 | GCTACCAA | -0.00248
42 | AGTAAGAT | 0.0659
43 | CGTGATCC | -0.251
44 | ACTTAGTG | 0.198

Row | Sequence | PBM E-score
45 | TACTACGA | 0.181
46 | CTATAGTA | 0.0624
47 | CTTTCCCC | -0.153
48 | CCTGGACA | -0.127
49 | ATAATCAG | 0.33
50 | ACTCATAT | 0.368
51 | ACGCGACG | -0.164
52 | CATCATCC | 0.0788
53 | CTGGACAG | 0.0136
54 | ACAGCCTA | -0.0814
55 | CAGATGAC | 0.215
56 | ACGGTACG | 0.0345
57 | ATTCAATC | 0.308
58 | TACAGTCA | 0.418
59 | ACGAGTCC | 0.289
60 | GGACTGAA | 0.109
61 | ACGCATGA | 0.146
62 | ATGAGTCG | 0.474
63 | AATCAAAT | 0.23
64 | ACCACTCT | -0.0617
65 | AAGCGACA | -0.208
66 | CACTCGCC | -0.0244

Row | Sequence | PBM E-score
67 | CACGAGTA | 0.0787
68 | ATCGCACG | -0.0772
69 | AGGTAGTC | 0.407
70 | GGGAGTTA | -0.0443
71 | CGACTAAA | 0.41
72 | ATAATCAA | 0.269
73 | CGACTCAG | 0.45
74 | GCGAAAAC | -0.131
75 | GAGCACAA | 0.0121
76 | CCATCCGA | 0.161
77 | GCGCTTTA | -0.161
78 | AGAGTCGA | 0.291
79 | CCGGTTAA | -0.0828
80 | CATTAGTC | 0.421
81 | ACTATTCA | 0.106
82 | CACGTGTA | -0.0349
83 | ACTGACTG | 0.306
84 | AACTCTCC | -0.159
85 | AGTTAGTA | 0.196
86 | CTGAATTA | 0.0399
87 | TACTCATA | 0.343
88 | CGTCGTGC | -0.106

Row | Sequence | PBM E-score
89 | CCCTTGAA | -0.0587
90 | CATCACCG | 0.156
91 | AGGACTCC | 0.335
92 | ATCCACTC | -0.0532
93 | CCTCATTC | -0.176
94 | TAAAGTTA | 0.106
95 | CGTCAGGC | -0.19
96 | AATAAGAC | 0.175
97 | GACTCGCC | 0.371
98 | AGATTCCA | 0.0276
99 | AGACTAAA | 0.398
100 | CCACTCTA | 0.0684
101 | ATGACCGA | -0.0163
102 | CGTCGCAG | -0.031
103 | AACGAGTA | 0.171
104 | AGATGACT | 0.487
105 | CAAACCGC | -0.0599
106 | GTCATACA | 0.374
107 | AAATCCCA | -0.203
108 | GATTCAGA | 0.389
109 | AATCATGC | 0.432
